# Screening results (PubChem)
# BAZ2B inh = qHTS Assay for Inhibitors of BAZ2B. Bromodomain adjacent to zinc finger domain protein 2B (Homo sapiens), Q9UIF8. AlphaScreen BAZ2B-H3K14Ac peptide displacement. Potency, µM (doses to about 114 µM), for the others: at the top dose activity change, negative = inhibition, hits mostly inhibitors. 4.4% of 360,000 active; also: potency is read from the fitted curve at half-maximal effect; % is scaled to controls: 0 for no effect and ±100 for the full control effect; nearly all actives have a fitted effect of over 60% in size
#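 AlphaScreen displacement of biotin-H3(5-23)K14Ac peptide (50 nM final) from BAZ2B (50 nM final) in PBS pH 7.4, 0.01% Tween-20; complex preformed 30 min RT, then compounds (top 110 uM) 30 min RT, beads 20 min dark.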
# JMJD2E inh = qHTS Assay for Inhibitors of Human Jumonji Domain Containing 2E (JMJD2E); JMJD2E catalytic domain, FDH-coupled NADH fluorescence (FDH is formaldehyde dehydrogenase); 1.6% of 230,000 active; Lysine-specific demethylase 4E (Homo sapiens), B2RXH2; Potency, µM (top dose mostly 57.1 µM), for the others: top-dose activity change, negative = inhibition, actives largely listed as inhibitors; active = well fitted inhibition curve with a large enough effect, not every such curve was filed as active; inconclusive = small, poorly fitted or top-dose-only effect, or another doubt; inactive = no such curve, though single readings can be large or run the other way;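 also: potency is read from the fitted curve at half-maximal effect; 0% = wells with enzyme and -100% = buffer wells without enzyme; nearly all actives have a fitted effect of over 50% in size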
# Target sequence (B2RXH2 1-337 limits assumed): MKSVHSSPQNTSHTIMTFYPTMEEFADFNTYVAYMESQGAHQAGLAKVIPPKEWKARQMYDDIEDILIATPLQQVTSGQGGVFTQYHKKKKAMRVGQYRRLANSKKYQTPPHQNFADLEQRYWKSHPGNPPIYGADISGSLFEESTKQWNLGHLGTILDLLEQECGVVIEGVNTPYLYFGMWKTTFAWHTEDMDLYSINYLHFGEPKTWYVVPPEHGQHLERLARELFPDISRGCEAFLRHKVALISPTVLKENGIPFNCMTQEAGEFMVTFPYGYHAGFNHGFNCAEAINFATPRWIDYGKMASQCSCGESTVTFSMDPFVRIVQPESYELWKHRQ
# JMJD2A Tudor = qHTS Assay for Inhibitors of JMJD2A-Tudor Domain; Lysine-specific demethylase 4A (Homo sapiens), O75164; AlphaScreen JMJD2A-Tudor / H3K4me3 peptide binding; Potency, µM (top dose mostly 114 µM), inactives show at the top dose activity change, negative = inhibition, usual class: inhibitors; 4.4% of 390,000 active; also: potency is read from the fitted curve at half-maximal effect; % is scaled to controls: 0 for no effect and ±100 for the full control effect; nearly all actives have a fitted effect of over 50% in size
# L3MBTL1 block = qHTS Assay for the Inhibitors of L3MBTL1; AID 485360, 2010; Lethal(3)malignant brain tumor-like protein 1 (Homo sapiens), Q9Y468; 0.66% of 230,000 active; AlphaScreen L3MBTL1–H3K9me1 peptide binding; Potency, µM (titrated, usually from 57.1 µM), without a hit: top-dose activity, negative = inhibition, usual class: inhibitors; also: potency is read from the fitted curve at half-maximal effect; % is scaled to controls: 0 for no effect and ±100 for the full control effect; nearly all actives have a fitted effect of over 60% in size
#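 Displacement of a biotinylated histone H3(1-15) peptide monomethylated at Lys9 (75 nM) from L3MBTL1 (50 nM) was measured by AlphaScreen after a 30 min room-temperature compound incubation; cefsulodin titration served as intraplate control.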
# PI5P4K alpha inh = qHTS for Inhibitors of phosphatidylinositol 5-phosphate 4-kinase (PI5P4K); Phosphatidylinositol 5-phosphate 4-kinase type-2 alpha (Homo sapiens), P48426; PI5P4Kalpha enzyme, ADP-Glo luminescence, 60 min; stronger effect = lower value; max response, %; 1.2% of 330,000 active; AID 652105, 2013; active = max response of -50% or lower; inconclusive = between -30% and -50%; inactive = -30% or higher; also: value at the top dose of about 77 µM; % is scaled to controls: 0 for no effect and ±100 for the full control effect
#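 Controls without substrate or without enzyme flank wells where PI5P4Kalpha converts substrate using 5 microM ATP (final). Incubation lasts 60 minutes at room temperature; ADP formed is read by ADP-Glo luminescence.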
# HP1b chromo inh = HTS for Inhibitors of HP1-beta Chromodomain Interactions with Methylated Histone Tails; Chromobox protein homolog 1 (Homo sapiens), P83916; AlphaScreen HP1-beta / biotin-H3K9me3 peptide binding; Potency, µM (highest dose often 114 µM), for the others: top-dose activity change, negative = inhibition, actives largely listed as inhibitors; 0.56% of 390,000 active; AID 540317, 2011; also: potency is read from the fitted curve at half-maximal effect; nearly all actives have a fitted effect of over 70% in size
# Target sequence (P83916 whole entry, looked up): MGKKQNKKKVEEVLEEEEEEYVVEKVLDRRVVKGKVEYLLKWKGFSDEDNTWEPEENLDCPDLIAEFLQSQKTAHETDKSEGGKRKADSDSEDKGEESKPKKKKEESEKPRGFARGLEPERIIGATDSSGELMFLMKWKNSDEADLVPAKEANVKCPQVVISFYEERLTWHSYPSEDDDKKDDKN
#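 HP1-beta protein (50 nM final) preincubated 30 min at room temperature with biotinylated H3(1-18)K9me3 peptide (50 nM) in PBS pH 7.4, 0.01% Tween-20, then compound added for 30 min. AlphaScreen streptavidin donor/nickel chelate acceptor beads (10 ug/mL final), 30 min dark, luminescence read.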
# * marks the source's active call; other numbers are inactive results; ? = inconclusive; . = no result given; ! = not active in a repeat; [ ] = remark or other dose. Shown are actives, neighbours in structure and some others; about 5.7% of the full set was active somewhere. Unless noted, calls follow the shape of the dose curve; as a rule, active = well fitted inhibition curve with a large enough effect; inconclusive = small, poorly fitted or top-dose-only effect; inactive = no such curve, though single readings can be large or run the other way.
SMILES,BAZ2B inh,JMJD2E inh,JMJD2A Tudor,L3MBTL1 block,PI5P4K alpha inh,HP1b chromo inh
CC(NC(=O)CSc1n[nH]c(-c2ccccc2Cl)n1)c1nc2ccccc2[nH]1 (configuration not stated),0.2%,.,-2.6%,.,.,27.5%[57 µM]
O=C(N/N=C/c1c[nH]c2ccccc12)c1ccccc1,-15.2%,.,3.4%,.,-20.0,35.9%
N#C/C(=C\c1cc(Br)c(O)c(Br)c1)c1nc2ccccc2c(=O)[nH]1,?,.,?,.,.,-18.3%
Cn1c(SCC(=O)N/N=C/C=C/c2ccco2)nc2ccccc21,44.7µM*,?,?,22.4µM*,?,-13.9%
COc1cc2ncnc(NCc3ccccc3C)c2cc1OC,-2.9%,-7.5%,4.5%,1.1%,-8.2,22.8%
Cc1cc(C)n(CCC(=O)N/N=C/c2ccc(O)cc2)n1,-12.0%,-1.7%,5.6%,6.1%,-10.2,34.1%
CC/C(O)=C(\C#N)c1nnc2n1CCCCC2,79.4µM*,-0.5%,3.55µM*,4.5%,.,-12.5%
CC(C)C/C(O)=C/c1nc2cc(Cl)ccc2oc1=O,?,4.1%,?,-11.8%,9.1,15.9%
CCOC(=O)c1c(NC(=O)CSc2ncn[nH]2)sc(C(C)=O)c1C,56.2µM*,.,-11.7%,.,8.5,35.8%
CCCCC[C@H](O)/C=C/[C@H]1OC(O)C[C@H](O)[C@@H]1C/C=C\CC(=O)O (some centres not stated),.,0.3%,.,.,.,.
Cc1c(F)cccc1NC(=O)CCCCCC1NC(=O)NC1C (configuration not stated),1µM*,7.4%,0.891µM*,.,-4.1,?
COC(=O)C1=C(C)N(C2CCCCC2)C(=O)/C1=C\c1cccs1,3.16µM*,1.0%,?,.,8.8,-32.9%
Cc1cc(/C=C2\NC(=O)NC2=O)c(C)n1-c1ccc(N2CCOCC2)cc1,-32.7%,15.8µM*,?,25.2%,0.1,-35.5%
CCOc1cc(C=NN=C2c3ccccc3-c3ccccc32)ccc1O,.,.,25.1µM*,.,44.9,50.1µM*
Cc1ccc(-c2cc(-c3ccc(C)o3)nc(N)c2C#N)cc1,70.8µM*,?,31.6µM*,-4.4%,-90.1*,?
C[C@@H]1C(=O)N(S(=O)(=O)c2ccc([N+](=O)[O-])cc2)[C@H]1c1ccccc1,.,.,-19.3%,.,.,17.1%
C=CCN=c1scc(C)n1/N=C/c1ccc(O)c(O)c1,39.8µM*,15.8µM*,?,-11.7%,-3.2,-15.3%
O=C1CCN(Cc2ccccc2)C=C1c1ccc2ccccc2c1,.,.,44.7µM*,-12.7%,-2.1,-17.0%
CC(C)(C)OC(=O)NCCCCCNC(=O)c1[nH]cnc1C(=O)Nc1cccc(Cl)c1,12.0%,.,-20.4%,4.1%,3.1,33.9%
S=c1[nH]nc(-c2ccccn2)n1/N=C/c1cccs1,8.91µM*,5.4%,3.55µM*,28.2µM*,-2.4,19.4%
COC(=O)C1=C(C)N(Cc2cccnc2)C(=O)/C1=C\c1sccc1C,35.5µM*,-11.7%,44.7µM*,?,-0.2,35.5µM*
Oc1ccc(N=Nc2ccc3ccccc3c2)cc1,31.6µM*,.,44.7µM*,-6.5%[2.29 µM],40.7,?
CC(C)CCn1c(=O)c2sccc2n2c(CCCC(=O)NC(C)c3ccccc3)nnc12 (configuration not stated),-10.1%,.,-5.9%,.,.,34.7%
CCn1c(C2CCN(S(=O)(=O)c3ccc(OC)cc3)CC2)n[nH]c1=S,-18.8%,-4.8%,6.31µM*,.,0.2,7.7%
CCOC(=O)c1cnc(N2CCN(c3cccc(C)c3C)CC2)c2ccccc12,26.4%,.,30.2%,.,.,41.1%[57 µM]
SMILES,BAZ2B inh,JMJD2E inh,JMJD2A Tudor,L3MBTL1 block,PI5P4K alpha inh,HP1b chromo inh
Cc1cc(C)c(OCC(=O)N(Cc2ccccc2)C2CCS(=O)(=O)C2)c(C)c1 (configuration not stated),4.9%,.,-15.1%,.,2.4,8.6%
CN1CCN(C(=O)c2cccc(-c3ccc4nncn4c3)c2)CC1,.,.,.,.,2.3,.
CCCn1c2ccccc2c2cnn(CC(=O)N3CCC(C(=O)OCC)CC3)c(=O)c21,-1.4%,.,-18.2%,.,.,-11.8%
c1ccc(OCCCCn2cnc3ccccc32)cc1,-2.7%,8.4%,1.0%,-4.9%[11.4 µM],-2.6,62.6%
CCOC(=O)C(Nc1ccc2ccccc2c1)C(=O)OCC,50.1µM*,-2.5%,?,28.2µM*,-3.5,-35.4%
CC(C1CC2CCC1C2)n1c(-c2cccs2)n[nH]c1=S (configuration not stated),?,?,?,.,-4.5,11.9%
Cc1cc(C)c(NC(=O)Cn2c(=O)n(-c3ccc(F)cc3)c(=O)c3c(C)c(C(=O)N(C)C)sc32)c(C)c1,-15.9%,.,-11.3%,.,.,21.9%
CCCN1CCN(CCCNC(=O)c2ccc3c(c2)sc2nc(-c4ccc(OCC)cc4)cn23)CC1,28.2µM*,.,?,.,.,-16.7%
O=[N+]([O-])c1ccccc1CN1CCN(S(=O)(=O)c2ccccc2)CC1,.,.,20µM*,.,-5.2,?
NS(=O)(=O)c1ccc(CCNCc2ccccc2OCc2ccc(F)cc2)cc1,-13.4%,.,-8.0%,.,-2.2,-0.3%
Cc1ccc(S(=O)(=O)Cc2ccc(C(=O)N3CCc4ccccc4C3)o2)cc1,50.1µM*,-8.0%,56.2µM*,.,?,?
Cc1ccc(NC(=O)Cc2csc(C)n2)c(C)c1,3.0%,.,-10.4%,.,.,25.5%
O=C(NCc1n[nH]c(=S)n1-c1ccc([N+](=O)[O-])cc1)c1ccc(S(=O)(=O)N2CCOCC2)cc1,-7.4%,-1.3%,56.2µM*,.,0.3,21.6%
CC1COc2ccccc2N1C(=O)c1ccc(Cl)nc1 (configuration not stated),?,-15.6%,-17.7%,-0.3%,6.5,19.3%
Cc1ccc(-c2n[nH]c(=S)n2/N=C/c2ccncc2)cc1,-11.9%,-4.0%,?,.,14.7,-15.8%
CC(=O)c1c(C)[nH]c(C(=O)OCC(=O)Nc2ncc(Cl)c(C)c2Cl)c1C,-38.7%,19.2%,-31.3%[57.1 µM],-11.0%,-53.9*,10.5%
Cc1cc(=O)c(C(=O)O)cn1Nc1ccc(F)cc1,?,-5.5%,50.1µM*,.,-1.1,-10.6%
CCOCCCn1cc(C(=O)c2cc(Br)ccc2O)cc(C#N)c1=O,56.2µM*,?,-7.6%,.,-6.2,27.4%
CN1CCN(/N=C/c2nc(-c3ccc(Cl)cc3)n3ccccc23)CC1,50.1µM*,0.2%,?,-12.4%,-2.3,-18.6%
Cc1cc(NC(=O)c2ccccc2C)n(-c2cccc(F)c2)n1,2.5%,.,-4.4%,.,-8.9,10.5%
